# HADH2 inhib: qHTS Assay for Inhibitors of HADH2 (Hydroxyacyl-Coenzyme A Dehydrogenase, Type II) | 3.4% of 73,000 active | Potency, µM (top dose mostly 57.1 µM), inactives show at the highest dose activity change, negative = inhibition, actives largely listed as inhibitors | recombinant HADH2, NADH fluorescence, beta-hydroxybutyryl-CoA | 3-hydroxyacyl-CoA dehydrogenase type-2 (Homo sapiens), Q99714; further: nearly all actives have a fitted effect of over 60% in size
#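 Buffer 100 mM Tris-HCl pH 9.0/0.01% Tween-20; HADH2 20 nM; NAD+ 1 mM; beta-hydroxybutyryl-CoA 90 uM (all final). 15 min cpd preincubation, RT.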
# Luciferase inh: qHTS Assay for Inhibitors of Firefly Luciferase | Luciferin 4-monooxygenase (Photinus pyralis), P08659 | purified firefly luciferase, luminescence, 8 min | Potency, µM (top dose mostly 57.1 µM), without a hit: at the highest dose activity change, negative = inhibition, usual class: inhibitors | 2.2% of 72,000 active; further: nearly all actives have a fitted effect of over 40% in size
# Target sequence (P08659 whole entry, looked up): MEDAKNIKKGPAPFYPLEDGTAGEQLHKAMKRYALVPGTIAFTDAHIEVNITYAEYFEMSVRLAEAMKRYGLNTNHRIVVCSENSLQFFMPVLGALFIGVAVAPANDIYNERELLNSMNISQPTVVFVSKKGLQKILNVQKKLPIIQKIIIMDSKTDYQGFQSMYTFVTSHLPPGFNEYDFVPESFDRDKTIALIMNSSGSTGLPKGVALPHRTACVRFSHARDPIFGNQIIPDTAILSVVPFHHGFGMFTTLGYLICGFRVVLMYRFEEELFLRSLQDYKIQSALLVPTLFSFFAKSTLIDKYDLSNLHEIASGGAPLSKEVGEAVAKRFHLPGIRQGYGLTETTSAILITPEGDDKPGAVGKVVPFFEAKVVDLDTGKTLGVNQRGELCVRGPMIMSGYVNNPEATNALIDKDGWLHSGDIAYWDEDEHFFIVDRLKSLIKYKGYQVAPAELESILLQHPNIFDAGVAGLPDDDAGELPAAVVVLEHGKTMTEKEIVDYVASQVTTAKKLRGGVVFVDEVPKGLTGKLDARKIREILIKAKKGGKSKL
#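 Compounds were tested as concentration series (qHTS) against purified P. pyralis luciferase with luciferin and 10 uM ATP in 50 mM imidazole pH 7.2, 50 mM KCl, 7 mM MgCl2, 0.01% Tween 20, 0.05% BSA. Luminescence was read after 8 min at ambient temperature.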
# Bst PK mod: Pyruvate Kinase; AID 361, 2006; Potency, µM; 1.2% of 51,000 active; purified pyruvate kinase, luminescence ATP production; ribose 5-phosphate activator present at AC10; in the data active means potency below about 11 µM; inconclusive means mostly about 12 µM to 25 µM;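 the screen sought inhibitors and activators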;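 further: scaled between full activation by ribose 5 phosphate and full inhibition by luteolin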
# HSD17B inh: qHTS Assay for Inhibitors of HSD17B4, hydroxysteroid (17-beta) dehydrogenase 4; 3-hydroxyacyl-CoA dehydrogenase type-2 (Homo sapiens), Q99714; Potency, µM (doses to about 57.1 µM), for the others: at the top dose activity change, negative = inhibition, usual class: inhibitors; 7.6% of 75,000 active; recombinant HSD17B10, NADH fluorescence kinetic; AID 893, 2007;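 further: the protocol describes HADH2 (HSD17B10) and not the HSD17B4 of the title; nearly all actives have a fitted effect of over 70% in size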
#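 20 nM HADH2, pH 9.0 Tris/Tween; cpd preinc 15 min RT; start w/ 1 mM NAD+ + 90 uM b-hydroxybutyryl-CoA; kinetic fluor ex360/em450 q30s x 4 min; delta last-first.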
# ALOX15 inhib: qHTS Assay for Inhibitors of 15-hLO (15-human lipoxygenase); Polyunsaturated fatty acid lipoxygenase ALOX15 (Homo sapiens), P16050; purified 15hLO-1, xylenol orange hydroperoxide absorbance; Potency, µM (doses to about 57.1 µM), inactives show at the top dose activity change, negative = inhibition, actives largely listed as inhibitors; 1.4% of 74,000 active; AID 887, 2007; further: nearly all actives have a fitted effect of over 55% in size
#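 Readout: Fe(III)-xylenol orange absorbance, 573-to-405 nm ratio as reaction progress. Enzyme 40 nM purified human 15hLO-1, substrate 50 uM arachidonic acid, 6 min RT after 15 min compound preincubation; Hepes pH 7.5 buffer with Triton X-100.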
# ERK AVP block: qHTS Assay for Inhibitors of the ERK Signaling Pathway using a Homogeneous Screening Assay; HEK293-V1b, vasopressin-stimulated pERK AlphaScreen; Potency, µM (doses to about 57.5 µM), inactives show at the highest dose activity, negative = inhibition, most hits filed as inhibitors; 0.99% of 72,000 active; further: nearly all actives have a fitted effect of over 55% in size
#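 Phosphorylated ERK1/2 detected via AlphaScreen bead proximity in lysates of V1b-expressing HEK293 cells given 25 nM vasopressin for 5 min after 30 min compound exposure (37 °C). AC50 from Hill equation; basal DMSO 0%, vasopressin 100%.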
# Starred values were filed as active, the others as inactive; i = inactive; ? = inconclusive; nt = no result given; [ ] = dose if it differs, or a comment. Only some compounds are listed: those with a hit (about 11% of all), similar ones and a draw of the others. Unless noted, the call rests on the fitted dose curve; in most records, active means well fitted curve in the direction sought with a large enough effect; inconclusive means small, poorly fitted or top-dose-only effect, or another doubt; inactive means no such curve, though single readings can be large; an effect the other way counts as inactive or inconclusive. Unless noted, on the % scale 0 is the no-effect control and ±100 the full control effect; potency means the concentration at half of the fitted maximal effect.
SMILES,HADH2 inhib,Luciferase inh,Bst PK mod,HSD17B inh,ALOX15 inhib,ERK AVP block
O=c1c(-c2ccc3c(c2)OCCO3)coc2cc(O)cc(O)c12,-20%,?,6*,?,16µM*,?
CCOc1ccc(C(=O)NCCn2cc(SCC(=O)Nc3cc(C)on3)c3ccccc32)cc1,1%,16µM*,>57,-8%,-20%,2%
CCOC(=O)Nc1cc2c(C)cc(=O)oc2cc1C,25µM*,0%,>57,32µM*,3%,-10%
COc1ccccc1C(=O)N1CCN(c2nc3cc(C)c(C)cc3cc2C#N)CC1,?,-3%,>57,25µM*,?,14%
O=c1c(-c2ccccc2)nc2cnc(Oc3cccc(Cl)c3)nc2n1C[C@H]1CCCO1,-20%,1%[11.4 µM],nt,-66%,6%,-23%
NC(=O)C1CCN(c2oc(-c3ccccc3F)nc2S(=O)(=O)c2ccc(Cl)cc2)CC1,-4%,-1%,11*,-5%,-24%,-9%
Nc1c(C(=O)NCCN2CCOCC2)c2nc3ccccc3nc2n1-c1cccc(F)c1,?,2%,>57,32µM*,-9%,-10%
c1ccc2c(c1)Cc1cc3ccccc3nc1-2,5%,nt,nt,25µM*,nt,13µM*
O=C(/C=C/Nc1ccc(F)c(Cl)c1)c1ccco1,-14%,16µM*,i,20µM*,25µM*,?
COC(=O)NC(CC(C)=O)c1ccc(F)cc1 (stereo not given),-3%[11.4 µM],nt,nt,1%[11.4 µM],5%[11.4 µM],15%[11.5 µM]
CCn1ccc(C(=O)Oc2ccc(C(C)C)cc2)n1,6%,13µM*,i,-5%,-6%,12%
CSc1nc(N2CCN(CCO)CC2)c2sc3nc(-c4ccco4)c4c(c3c2n1)CCC4,25µM*,0%,>57,32µM*,?,-14%
CC1CCN(c2nc(-c3ccco3)c3c(c2C#N)CC(C)(C)OC3)CC1,?,-9%,nt,32µM*,-19%,nt
CC(C)[C@@H](CC(=O)N[C@@H]1CCNC[C@H]1C(=O)N[C@H](CC(=O)N[C@@H](CCC(=O)O)CC(=O)O)Cc1c[nH]c2ccccc12)NC(=O)C[C@H](Cc1ccccc1)NC(=O)[C@@H]1CCCC[C@H]1N,2%,nt,nt,nt,nt,nt
CCc1cc2c(CN3CCN(CCO)CC3)cc(=O)oc2cc1O,32µM*,0%,>57,32µM*,3%,-12%
Cc1ccccc1C(=O)Nc1ccc2c(c1)OCO2,2%,16µM*,?,2%,12%,8%
N#Cc1c(-c2ccco2)c2c([nH]c1=S)CCCC2,7.9µM*,-21%,nt,16µM*,16µM*,?
COc1cc2c(cc1OC)C(c1ccc3c(c1)OCO3)C1=C(CC(C)(C)CC1=O)N2 (stereo not given),-6%,0%,>57,2µM*,?,10%
c1ccc(-c2ccc(-c3ccc(C4=NCCN4)cc3)o2)cc1,-23%[11.4 µM],-1%[11.4 µM],nt,3.2µM*,-6%[11.4 µM],24%[11.5 µM]
COc1ccc2nc(N3CCCCC3)c(C#N)cc2c1,9%,25µM*,i,-13%,25µM*,102%
CCOc1ccc2nc3cc(N)ccc3c(N)c2c1,nt,nt,nt,25µM*,-27%,?
N[C@@H](C(=O)O)c1ccc(C(=O)O)c(O)c1,?,-1%,nt,32µM*,-9%[25.6 µM],6%
CCC1=C(OC(=O)N(CC)CC)N2C(=O)OC(=NCCOC)[C@]2(C)[C@H]2C1=CC[C@H]1C(=O)NC(=O)[C@H]12,nt,nt,nt,3%,nt,3%
COc1ccc(Cl)cc1C(=O)Nc1ccc(NC(=O)c2ccco2)cc1,?,2%,nt,32µM*,-14%,-27%
CC(C)=CCC/C(C)=C/COc1ccc2ccc(=O)oc2c1,nt,nt,nt,32µM*,nt,53%
SMILES,HADH2 inhib,Luciferase inh,Bst PK mod,HSD17B inh,ALOX15 inhib,ERK AVP block
Cc1cccn2cc(-c3ccc(F)cc3)nc12,?,7.9µM*,nt,32µM*,-3%,-3%
Cc1noc(C)c1C(=O)N1CCC2(CCCN(C(=O)Nc3ccccc3)C2)CC1,3%,1%[11.4 µM],nt,-5%,7%,31%
CCn1c(=O)c2[nH]c(-c3ccccc3)nc2n(CC)c1=O,?,2%,nt,?,8%,?
COc1ccc2cc3cc(C(=O)Nc4ccccc4N4CCN(C)CC4)oc3nc2c1,-8%,6%,i,-1%,3%,12%
Cn1c(NCc2cccc(Br)c2)nc2ccccc21,-19%,1%,>57,-11%,10µM*,32µM*
CC1(C)CC(=O)C2=C(C1)NC(=O)CC2c1cccc(F)c1 (stereo not given),18%,3%,>57,3%,-3%,14%
COc1cccc2c(=O)c(C/C=C(/C)Cl)c(C)[nH]c12,32µM*,0%,nt,?,-8%,-21%
C=C[C@@]1(C)CC(=O)[C@@]2(O)[C@@]3(C)[C@@H](O)CCC(C)(C)[C@@H]3[C@H](O)[C@H](OC(C)=O)[C@@]2(C)O1,9%,0%,nt,-14%,-2%[25.6 µM],1.3µM*
CC1CCC(C(C)C)[C@H](O)C1 (stereo not given in full),nt,nt,nt,2%,-1%,41%
C/C=C/OC(=O)NC(c1ccccc1)[C@]1(C(C)=O)CCOC1=O (stereo not given in full),2%[11.4 µM],nt,nt,5%[11.4 µM],29%[11.4 µM],18%[11.5 µM]
CC(C)(C)N1C(=O)[C@H]2[C@H]3[C@H](O)[C@H](O)C/C(=N/OCc4ccccc4)[C@@H]3CC[C@@H]2C1=O,8%[11.4 µM],2%[11.4 µM],nt,-10%[11.4 µM],-13%[11.4 µM],22%[11.5 µM]
O=C(CN1CCC(c2nc3ccccc3[nH]2)CC1)Nc1ccc2c(c1)OCO2,19%,-2%,>57,1%,-21%,27%
Cc1c(C(=O)NCc2ccccn2)sc2nc(-c3ccccc3)cn12,5%,-20%,nt,9%,-21%,nt
Cc1cc(C(=O)Cn2nnc3ccccc3c2=O)c(C)n1Cc1cccs1,14%,6.3µM*,5.7*,-1%,2%,2%
COc1ccc(N2CCN(C(=O)c3cn(C)c(=O)c4c3c3ccccc3n4C)CC2)cc1,13%,1%,>57,2%,?,?
Cc1ccc(N=Nc2c(O)ccc3cc(S(=O)(=O)O)ccc23)cc1,4%[11.4 µM],-22%[11.4 µM],nt,-8%[11.4 µM],-8%[11.4 µM],4%[11.5 µM]

# High-throughput results (PubChem)
